Data as given in article PMC4336329 (PLoS ONE, 2015).
Out of some 310,000 compounds screened, about 14,000 (4.5%) showed an effect of 50% or more. The effect is printed as a negative number. The sample as a whole holds a higher share of strong results than the screen did.

The compounds below were run against human ether-à-go-go-related gene (hERG) potassium channel (human, UniProt Q12809) (assay: primary screen, population patch clamp on CHO cells stably expressing hERG; higher = less effect of the substance).
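Note: peak tail current of the secondary pulse compared with the same well before compound.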

Chain of human ether-à-go-go-related gene (hERG) potassium channel (Q12809 whole entry, looked up): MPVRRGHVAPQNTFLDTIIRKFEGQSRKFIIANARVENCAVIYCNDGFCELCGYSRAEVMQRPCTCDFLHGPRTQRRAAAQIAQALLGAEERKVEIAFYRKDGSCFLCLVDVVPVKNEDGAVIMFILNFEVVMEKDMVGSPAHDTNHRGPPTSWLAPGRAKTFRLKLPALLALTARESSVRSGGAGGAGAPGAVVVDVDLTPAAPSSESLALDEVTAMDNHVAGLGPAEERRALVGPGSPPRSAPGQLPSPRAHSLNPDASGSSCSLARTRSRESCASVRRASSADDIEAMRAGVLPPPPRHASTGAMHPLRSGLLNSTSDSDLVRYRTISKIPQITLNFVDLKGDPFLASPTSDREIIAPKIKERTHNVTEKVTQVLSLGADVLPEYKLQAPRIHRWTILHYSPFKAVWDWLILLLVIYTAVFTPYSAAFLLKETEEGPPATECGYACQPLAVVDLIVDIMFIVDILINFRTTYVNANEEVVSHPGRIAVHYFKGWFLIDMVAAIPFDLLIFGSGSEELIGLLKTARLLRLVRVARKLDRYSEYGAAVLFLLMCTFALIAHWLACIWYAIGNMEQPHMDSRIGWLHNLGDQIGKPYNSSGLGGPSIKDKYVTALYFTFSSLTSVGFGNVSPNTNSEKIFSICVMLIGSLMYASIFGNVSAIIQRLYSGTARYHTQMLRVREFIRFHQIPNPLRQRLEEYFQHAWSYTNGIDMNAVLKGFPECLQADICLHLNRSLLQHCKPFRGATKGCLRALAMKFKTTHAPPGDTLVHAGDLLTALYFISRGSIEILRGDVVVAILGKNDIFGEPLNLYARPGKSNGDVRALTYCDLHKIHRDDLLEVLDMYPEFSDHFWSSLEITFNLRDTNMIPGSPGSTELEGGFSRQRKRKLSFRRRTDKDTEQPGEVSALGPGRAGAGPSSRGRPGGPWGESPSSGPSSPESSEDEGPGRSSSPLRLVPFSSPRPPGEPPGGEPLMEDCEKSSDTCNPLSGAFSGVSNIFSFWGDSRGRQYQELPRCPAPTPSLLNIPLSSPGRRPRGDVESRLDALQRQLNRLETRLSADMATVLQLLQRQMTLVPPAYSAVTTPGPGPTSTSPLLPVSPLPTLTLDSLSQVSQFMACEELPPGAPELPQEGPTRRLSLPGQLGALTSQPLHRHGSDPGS

Point of comparison: `CC(=O)N1CCOc2ccc(S(=O)(=O)NCCc3ccc(S(N)(=O)=O)cc3)cc21`, “hERG current change (%, negative = inhibition) at 10uM” value 12.2%. Against it:
- C=CCn1c(SCC(=O)Nc2cccc3ccccc23)nnc1-c1cnccn1 — lower, -39.9%
- C=CCn1c(SCC(=O)Nc2cc(C)ccc2C)nnc1-c1cnccn1 — lower, -14.4%
- Cc1ccc(NC(=O)CSc2nnc(-c3ccccn3)n2C)cc1 — lower, -28.1%
- CCn1c(SCC(=O)Nc2ccc(F)cc2)nnc1-c1cnccn1 — lower, -56.8%
- C=CCn1c(SCC(=O)Nc2ccc(F)cc2F)nnc1-c1cnccn1 — lower, -58.8%
- CCn1c(SCC(=O)Nc2ccc3c(c2)OCCO3)nnc1-c1ccccn1 — lower, -16.1%
- CCn1c(SCC(=O)Nc2ccc(C)cc2)nnc1-c1cnccn1 — lower, -31.8%
- CCn1c(SCC(=O)Nc2ccccc2F)nnc1-c1cnccn1 — lower, -34.9%
- CCn1c(SCC(=O)Nc2ccc(C)cc2)nnc1-c1ccccn1 — lower, -59.1%
- COc1cc(C2NC(=O)NC(c3ccccc3)=C2C(C)=O)ccc1OCC#N (stereo not drawn) — lower, -8.43%
- CN1CCN(C(=O)c2ccc(C3SCC(=O)N3Cc3ccco3)cc2)CC1 (stereo not drawn) — lower, 6.13%
- CCOc1ccc(/C=N/NC(=O)c2csc(C)c2C)c(OCC)c1 — lower, 6.43%
- Cc1ccc(S(=O)(=O)NCCC(=O)Nc2cc(S(=O)(=O)N(C)C)ccc2C)cc1C — lower, -7.95%
- O=C(c1cc([N+](=O)[O-])ccc1N1CCCC1)N1CCCC1 — lower, -0.904%
- CCN1CC(CN(C)Cc2nc(-c3ccc(Cl)cc3)no2)CC1=O (stereo not drawn) — lower, -59.1%
- CCN1CC(CN(C)Cc2nc(-c3ccco3)oc2C)CC1=O (stereo not drawn) — lower, 10.4%
- CCN1CC(CN(C)Cc2nc(-c3ccc(C(F)(F)F)cc3)no2)CC1=O (stereo not drawn) — lower, -28.9%
- CCN1CC(CN(C)Cc2nc(-c3ccc(OC)c4ccccc34)oc2C)CC1=O (stereo not drawn) — lower, -37.2%
- CCN1CC(CN(C)Cc2nc(-c3cccs3)no2)CC1=O (stereo not drawn) — lower, 3.65%
- CCN1CC(CN(C)Cc2nc(-c3ccc(C(F)(F)F)cc3)oc2C)CC1=O (stereo not drawn) — lower, -51.5%
- Cc1cc(O)c(NC(=O)c2ccc(Br)o2)cc1C — lower, -7.04%
- COc1ccc(N2CCN(C(=O)CN(c3cccc(OC)c3)S(=O)(=O)c3ccccc3)CC2)cc1 — lower, -19.4%
- CC(=O)OC1CC2(C)C(=O)CCC2C2CCc3cc(O)ccc3C12 (stereo not drawn) — lower, 1.59%
- Cc1ccc(Nc2cccc(C(F)(F)F)c2)nn1 — lower, -0.351%
- COc1ccc2c(c1)CCCN2S(=O)(=O)c1ccc(Cl)cc1 — lower, 9.65%
- COc1ccc2c(c1)CCCN2C(N)=Nc1ccc(Cl)cc1 — lower, -63.7%
- COc1ccc2c(c1)CCCN2C(N)=O — higher, 17.4%
- Cc1ccc(NC(=O)CN(C)C(=O)C(Sc2ccccc2)c2ccccc2)cc1 (stereo not drawn) — lower, 2.05%
- CC(=O)O[C@H]1C(=O)[C@@]2(C)C([C@H](OC(=O)c3ccccc3)[C@]3(O)C[C@H](OC(=O)[C@H](O)[C@@H](NC(=O)Cc4ccccc4)c4ccccc4)C(C)=C1C3(C)C)[C@]1(OC(C)=O)CO[C@@H]1C[C@@H]2O (stereo partly drawn) — higher, 16.6%
- CCC1CCCCN1CCCNC(=O)c1cn(C)c2ccc(S(=O)(=O)N3CCOCC3)cc2c1=O (stereo not drawn) — higher, 21.3%
- CCn1cc(C(=O)NCCCN2CCCC(C)C2)c(=O)c2cc(S(=O)(=O)N3CCc4ccccc4C3)ccc21 (stereo not drawn) — lower, -75.7%
- CCn1cc(C(=O)N2CCc3ccccc32)c(=O)c2cc(S(=O)(=O)N3CC(C)CC(C)C3)ccc21 (stereo not drawn) — lower, -43.8%
- CCC1CCCCN1CCCNC(=O)c1cn(CC)c2ccc(S(=O)(=O)N3CCc4ccccc4C3)cc2c1=O (stereo not drawn) — lower, -72%
- CCn1cc(C(=O)N2CCc3ccccc3C2)c(=O)c2cc(S(=O)(=O)N3CCCCC3)ccc21 — lower, -40.7%
- CCn1cc(C(=O)NCCCN2CCCCCC2)c(=O)c2cc(S(=O)(=O)N3CCc4ccccc4C3)ccc21 — lower, -77.7%
- CCn1cc(C(=O)NCCCOC)c(=O)c2cc(S(=O)(=O)N3CCC(C)CC3)ccc21 — lower, -10.3%
- CCn1cc(C(=O)NCCCOC)c(=O)c2cc(S(=O)(=O)N3CCCC3)ccc21 — lower, -4.05%
- CCn1cc(C(=O)N2CCc3ccccc32)c(=O)c2cc(S(=O)(=O)N3CCCCCC3)ccc21 — lower, -67.1%
- CCn1cc(C(=O)NCCCN2CCCC2)c(=O)c2cc(S(=O)(=O)N3CCc4ccccc4C3)ccc21 — lower, -8.75%
- CCOCCCNC(=O)c1cn(CC)c2ccc(S(=O)(=O)N3CCC(C)CC3)cc2c1=O — lower, -22.6%
- CCOCCCNC(=O)c1cn(CC)c2ccc(S(=O)(=O)N3CCCC3)cc2c1=O — lower, -6.08%
- COc1cc(N2CCOCC2)ccc1/C=C1\C(=O)NC(=O)N(Cc2ccc3c(c2)OCO3)C1=O — higher, 16.5%
- COc1ccc(S(=O)(=O)N2CCOCC2)cc1C(=O)Nc1cc(C)on1 — lower, 2.19%
- CCn1c(SCC#N)nc2ccccc2c1=O — lower, 2.7%
- CN(CC(=O)Nc1ccc(F)cc1)C(=O)COC(=O)CSc1ccc(F)cc1 — lower, -16%
- CCc1c(C)sc(NC(=O)c2cc(-c3ccc(O)cc3)on2)c1C#N — lower, 11.2%
- O=C(CCc1nnc2ccc(NCc3ccco3)nn12)Nc1ccc(F)cc1F — lower, -4.76%
- COc1ccc(OC)c(C2=NOC(C(=O)Nc3cc(C)on3)C2)c1 (stereo not drawn) — higher, 17.2%
- O=C(CCc1nc2sc3c(c2c(=O)[nH]1)CCCC3)Nc1ccccc1Cl — lower, 7.93%
- CN(C)C(=O)CSc1nnc(NC(=O)CCc2ccccc2)s1 — lower, -5.24%
- CC(=O)c1cccc(NC(=O)N2CC(C)OC(C)C2)c1 (stereo not drawn) — lower, 10.4%
- Cc1ccc(NC(=O)OCCNC(=O)c2ccncc2)cc1 — lower, 8.86%
- CCN(CC(=O)NCc1ccc(Cl)cc1)C(=O)c1cnc(Cl)c(Cl)c1 — lower, 5.29%
- Cc1cc(Cl)ccc1OCC(=O)NCc1ccncc1 — lower, -8.3%
- CCN(CC(=O)NCc1ccc(F)cc1)C(=O)c1ccc(C(=O)c2ccccc2)cc1 — lower, -42.3%
- CCOc1ncccc1C(=O)N(CC)CC(=O)NCc1ccc(Cl)cc1 — lower, 1.69%
- CCN(CC(=O)NCc1ccc(Cl)cc1)C(=O)COc1ccc(Cl)cc1Br — lower, -67.7%
- O=C(COc1cccc(Cl)c1)NCc1ccccc1 — higher, 18.9%
- O=C(COc1ccc(Cl)cc1Br)NC(=O)NCc1ccccc1 — higher, 13.3%
- CCN(CC(=O)NCc1ccc(Cl)cc1)C(=O)CSc1cc(C)ccc1C — lower, -47.5%
- CCN(CC(=O)NCc1ccc(Cl)cc1)C(=O)COc1cccc(Cl)c1 — lower, -73.5%
- CCN(CC(=O)NCc1ccc(Cl)cc1)C(=O)COc1ccc(C)cc1C — lower, -78.4%
- CN(CC(=O)NCc1ccc(F)cc1)Cc1cccc(Cl)c1 — lower, 4.92%
- CCN(CC(=O)NCc1ccc(F)cc1)C(=O)C(C)Oc1cccc(Cl)c1 (stereo not drawn) — lower, -54.4%
- COc1ccccc1C(=O)Nc1cc(C)on1 — lower, 7.07%
- CN(C)S(=O)(=O)c1ccc(Cl)c(NC(=O)COC(=O)C2CCCO2)c1 (stereo not drawn) — lower, 5.01%
- COc1ccc(NC(=O)CSc2nc(SC)ns2)c(OC)c1 — lower, 2.53%
- O=C(OCc1csc(-c2ccccc2)n1)c1ccccc1O — higher, 29.6%
- CC1CCC(NC(=O)CSc2nnnn2C)CC1 (stereo not drawn) — lower, 6.96%
- CCOc1ccc(CCNC(=O)COC(=O)c2ccc(OC)c(OC)c2OC)cc1OCC — the same, 12.2%
- O=C(COc1cccc2cccnc12)NNC(=S)Nc1ccccc1 — lower, -25.8%
- CCc1cccc(C)c1NC(=O)C1CCCN(S(C)(=O)=O)C1 (stereo not drawn) — higher, 23.6%
- Cc1ccc([C@@H]2[C@@H]3C(=O)N(C)C(=O)[C@@H]3[C@]3(Cc4ccccc4)C(=O)N(CCO)CC(=O)N23)o1 — lower, 0.221%
- COc1cccc(CN(C)CC(=O)NCc2ccc(C)cc2)c1.O=C(O)C(=O)O — lower, -49.3%
- CCN(CC(=O)NCc1ccc(F)cc1)CC(O)COCc1cccc(OC)c1 (stereo not drawn) — lower, -60.6%
- COc1cccc(NC(=O)NCc2ccc(F)cc2)c1 — lower, -5.73%
- COc1ccc(C2=NS(=O)(=O)N(C)C(C(=O)NC3CCCC3)=C2)cc1 — lower, 2.43%
- Cc1cc(C)n2nc(SCc3nnc(SCc4ccccc4)s3)nc2n1 — lower, -28.6%
- Cc1cc(C)n2nc(SCc3nnc(SCc4ccccc4Cl)s3)nc2n1 — lower, 9.19%
- COc1cccc(CSc2nc3nc(C)cc(C)n3n2)c1 — lower, -4.72%
- COc1cccc(CSc2nnc(CSc3nc4nc(C)cc(C)n4n3)s2)c1 — lower, -54.4%
- Cc1cc(C)n2nc(SCc3nnc(SCc4ccccc4C)s3)nc2n1 — lower, -64.9%
- Cc1cccc(CSc2nc3nc(C)cc(C)n3n2)c1 — lower, -27.9%
